GoLoco inh red: qHTS Assay for Inhibitors of RGS12 GoLoco Motif Activity (Red Fluorophore) | Guanine nucleotide-binding protein G(i) subunit alpha-1 (Homo sapiens), P63096 | Gai1:RGS12 GoLoco peptide FP, rhodamine, 10 min | Potency, µM (series often up to 61.6 µM), hits mostly inhibitors | hit rate 0.44% among 230,000 | AID 880, 2007; active means well fitted inhibition curve with a large enough effect, not every such curve was filed as active; inactive means no such curve, though single readings can be large or run the other way; further: nearly all actives have a fitted effect of over 30% in size
Target sequence (P63096 whole entry, looked up): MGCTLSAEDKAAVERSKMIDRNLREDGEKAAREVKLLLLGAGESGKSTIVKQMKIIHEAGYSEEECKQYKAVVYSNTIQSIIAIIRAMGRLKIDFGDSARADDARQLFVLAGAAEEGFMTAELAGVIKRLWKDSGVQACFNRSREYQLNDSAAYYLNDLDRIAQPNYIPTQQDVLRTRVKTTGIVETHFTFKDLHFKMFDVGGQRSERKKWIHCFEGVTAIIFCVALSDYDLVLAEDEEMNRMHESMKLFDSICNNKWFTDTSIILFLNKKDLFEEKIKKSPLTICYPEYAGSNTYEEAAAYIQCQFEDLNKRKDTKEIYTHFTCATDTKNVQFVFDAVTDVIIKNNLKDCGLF
VDR inh: Inhibitors of the vitamin D receptor (VDR): qHTS | VDR-SRC2-3 peptide fluorescence polarization, 2 h | Potency, µM, usual class: inhibitors | hit rate 0.93% among 400,000 | AID 504847, 2011
Target sequence (P11473 whole entry, looked up): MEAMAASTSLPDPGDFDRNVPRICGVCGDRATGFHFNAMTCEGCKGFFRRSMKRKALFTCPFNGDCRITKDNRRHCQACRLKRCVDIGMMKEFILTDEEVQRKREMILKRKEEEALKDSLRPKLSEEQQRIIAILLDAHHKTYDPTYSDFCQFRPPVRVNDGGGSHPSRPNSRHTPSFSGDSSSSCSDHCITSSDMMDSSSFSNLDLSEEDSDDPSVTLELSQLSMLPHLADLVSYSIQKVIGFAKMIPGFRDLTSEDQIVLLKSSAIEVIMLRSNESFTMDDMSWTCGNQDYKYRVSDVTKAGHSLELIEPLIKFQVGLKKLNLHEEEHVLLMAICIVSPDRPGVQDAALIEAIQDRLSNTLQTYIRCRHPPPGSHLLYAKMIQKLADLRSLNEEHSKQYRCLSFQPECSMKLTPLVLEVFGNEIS
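FP read-out; VDR + SRC2-3 coactivator peptide; 23 nl compound by pintool; 2 h RT incubation; reagents held at 4 deg C, protected from light.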
TRb-SRC2 inh: qHTS for Inhibitors of the Interaction of Thyroid Hormone Receptor and Steroid Receptor Coregulator 2. Thyroid hormone receptor beta (Homo sapiens), P10828. TRbeta-SRC2 peptide binding, fluorescence polarization; receptor liganded with 1 µM T3. Potency, µM (top dose mostly 106 µM), most hits filed as inhibitors. hit rate 0.065% among 280,000; further: nearly all actives have a fitted effect of over 50% in size
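Each compound concentration gave % activity, normalized to unbound and bound Texas Red SRC2 controls, from polarization read after 5 hr ambient incubation with T3-loaded human TRb LBD.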
GCN5L2 inh: qHTS Assay for Inhibitors of GCN5L2; Histone acetyltransferase KAT2A (Homo sapiens), Q92830; GCN5L2 HAT assay, ThioGlo1 CoA-SH fluorescence; Potency, µM (series often up to 58.9 µM), usual class: inhibitors; hit rate 0.21% among 390,000
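GCN5L2 (20 nM) in 50mM HEPES pH 7.5, 0.1mM EDTA, 0.01% Tween-20 preincubated 15 min with compounds at room temperature. Reaction started with H3(1-25) 75uM, acetyl-CoA 70uM, ThioGlo1 50uM; CoA-thiol fluorescence (Ex340/Em540) read at 0 and 20 min.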
TR SRC2 fluor cs: Total Fluorescence Counterscreen for Inhibitors of the Interaction of Thyroid Hormone Receptor and Steroid Receptor Coregulator 2 | TRb/SRC2 Texas Red total fluorescence interference | Potency, µM (highest dose often 106 µM) | hit rate 0.29% among 280,000; active means well fitted curve in either direction with a large enough effect; inconclusive means small, poorly fitted or top-dose-only effect
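Human TRβ ligand-binding domain (0.6 uM) and Texas Red SRC2 peptide (20 nM) in Tris buffer with 1 uM T3 and 5% DMSO were incubated with pinned compound for 5 hr at ambient temperature. Total fluorescence was computed as S + 2P (555/632 nm).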
Of the large screens only hits and unclear results are named; the others gave an inactive call; ! = not confirmed by another sample; [ ] = dose if it differs, or a comment. Most compounds without a hit are left out; they make up all but 1.2% or so of the library. Unless noted, the call rests on the fitted dose curve; in most records, active means well fitted curve in the direction sought with a large enough effect; inconclusive means small, poorly fitted or top-dose-only effect, or another doubt; inactive means no such curve, though single readings can be large; an effect the other way counts as inactive or inconclusive.

COc1ccc(C(=O)C[n+]2ccccc2C)cc1	VDR inh 32µM
CCOC(=O)C(C(=O)OCC)C(Nc1ccc(Br)cc1)c1ccccc1 (configuration not stated)	VDR inh 79µM
O=c1c(-c2ccccc2)c1-c1ccccc1	VDR inh 45µM
CC(C)CC(=O)/C(=C/c1ccc(N(C)C)cc1)n1cncn1	none (no result: GoLoco inh red, TRb-SRC2 inh, TR SRC2 fluor cs)
COc1ccc(/C=C(/C(=O)c2ccc(Cl)cc2Cl)n2cncn2)cc1	VDR inh 56µM, GCN5L2 inh inconclusive
CC1Cc2cc(S(=O)(=O)NCc3ccc(N(C)C)cc3)ccc2N1C(=O)C1CCC1 (configuration not stated)	TR SRC2 fluor cs 22µM[quencher] (no result: GoLoco inh red)
COc1ccc(C(=O)OCC(=O)NC(=O)NC2CCCC2)c(O)c1	none
O=C(O)CN(CC(=O)O)c1ccccc1OCCOc1ccccc1N(CC(=O)O)CC(=O)O	none (no result: GoLoco inh red)
Fc1ccccc1Nc1n[nH]c(=S)s1	GCN5L2 inh 18µM
NC(N)=NCCC[C@H](N)C(=O)NCC(=O)N[C@@H](CC(=O)O)C(=O)O	none (no result: GoLoco inh red)
Cc1ccc(NC(=O)CSc2nc3nccnc3c(=O)n2CCc2c[nH]c3ccccc23)cc1	TRb-SRC2 inh inconclusive, TR SRC2 fluor cs 25µM[quencher] (no result: GoLoco inh red)
Cc1ccc(CNCc2ccccc2Cl)s1	none (no result: GoLoco inh red)
[N-]=C=C1C(=S)NC(=O)[C@H]([n+]2ccccc2)[C@H]1c1ccc(Cl)cc1	VDR inh 45µM, GCN5L2 inh 11µM
Cc1occc1C(=O)NCCCCNC(=O)c1ccoc1C	none
O=C1C(c2ccccc2)SC(=Nc2ccccc2)N1S(=O)(=O)c1ccccc1 (configuration not stated)	VDR inh 89µM
CCCN1C(=O)SC(CC(=O)Nc2ccccc2)C1=O (configuration not stated)	none
COc1cc2c(cc1OC)CN(C(=O)c1cccc([N+](=O)[O-])c1)CC2	VDR inh 79µM
Oc1cc(CN2COc3ccccc32)c(O)cc1CNC1CCCCC1	none (no result: VDR inh, TRb-SRC2 inh, GCN5L2 inh, TR SRC2 fluor cs)
COc1ccc(C(=O)/C=C/C(=O)N(Cc2ccc3c(c2)OCO3)C(C(=O)NC2CCCCC2)c2ccncc2)c(O)c1 (configuration not stated)	none
CCCCCCCCCCCNC(=O)c1ccoc1C	VDR inh 79µM
O=C(/C=C/c1cccc(O)c1)c1cccnc1	VDR inh 56µM
O=C(C(Br)=Cc1ccccc1)c1ccccc1	VDR inh 22µM (no result: GoLoco inh red, TRb-SRC2 inh, GCN5L2 inh, TR SRC2 fluor cs)
S=C1N[C@H](c2ccccc2)N[C@H](c2ccccc2)S1	none (no result: VDR inh, TRb-SRC2 inh, GCN5L2 inh, TR SRC2 fluor cs)
COc1cccc2c1C(=O)c1c(O)c3c(c(O)c1C2=O)C[C@@](O)(C(=O)CO)C[C@@H]3OC1C[C@@H](N)[C@H](O)[C@H](C)O1 (some centres not stated)	GoLoco inh red 3.5µM, TRb-SRC2 inh 14µM, TR SRC2 fluor cs 40µM[fluorescent]
COCCNc1nc(-c2ccc(C(=O)N(C)C)cc2)nc2ccccc12	none (no result: TRb-SRC2 inh, TR SRC2 fluor cs)
Cc1ccc(NNC(N)=S)cc1Cl	VDR inh 79µM
O=C1OCCN1C(=O)[C@H]1[C@H](c2ccccc2)C(c2ccccc2)=NN1c1ccccc1	GCN5L2 inh 28µM
O=C(CC1SC(=O)N(c2ccccc2)C1=O)Nc1ccc(Br)cc1 (configuration not stated)	VDR inh 35µM
CCOC(=O)C(CN1CCCC1)c1ccccc1 (configuration not stated)	none (no result: GoLoco inh red, TRb-SRC2 inh, TR SRC2 fluor cs)
Oc1ccc(Br)cc1C=Nc1ccc(Cl)cc1	none
Fc1ccc(Nc2nc3nonc3nc2Nc2cccc(C(F)(F)F)c2)cc1	none (no result: GoLoco inh red)
CN(C)CCNS(=O)(=O)N(C)C	none (no result: VDR inh, TRb-SRC2 inh, GCN5L2 inh, TR SRC2 fluor cs)
O=C1c2ccccc2C(=O)c2c(NC3CCCCC3)ccc(Nc3ccc(S(=O)(=O)O)cc3)c21	GoLoco inh red 3.5µM (no result: VDR inh, TRb-SRC2 inh, GCN5L2 inh, TR SRC2 fluor cs)
Nc1ccc(C(=O)C(=O)c2ccccc2)cc1	none (no result: GoLoco inh red, TRb-SRC2 inh, GCN5L2 inh, TR SRC2 fluor cs)
COC(=O)c1ccc(/C=C/C(=O)c2cccc(OC)c2)cc1	VDR inh 22µM
CCCCCCC#CC1C=CC(OC(C)=O)C(COC(C)=O)O1 (configuration not stated)	none (no result: GoLoco inh red, VDR inh, GCN5L2 inh)
COc1ccccc1/C=N/NC(=O)c1cccc2ccccc12	VDR inh 79µM (no result: GoLoco inh red, TRb-SRC2 inh, TR SRC2 fluor cs)
CSc1ccccc1NC(=O)CCS(=O)(=O)c1nc(-c2ccc3c(c2)OCO3)cc(C(F)(F)F)n1	VDR inh inconclusive (no result: GoLoco inh red)
CCCc1nnc(SCc2ccc(OC)cc2)n1N	VDR inh 25µM
NC(=O)c1cc[n+](CC2=C(C(=O)[O-])N3C(=O)[C@@H](NC(=O)Cc4cccs4)[C@@H]3SC2)cc1	VDR inh 16µM
CCOc1ccccc1C=NNC(=O)c1cccc2ccccc12	none (no result: GoLoco inh red, TRb-SRC2 inh, GCN5L2 inh, TR SRC2 fluor cs)
Cc1cc(C2(c3cc(C)c(O)c(C(=O)O)c3)OS(=O)(=O)c3ccccc32)cc(C(=O)O)c1O	none (no result: VDR inh, TRb-SRC2 inh, GCN5L2 inh, TR SRC2 fluor cs)

High-throughput results (PubChem)
